HSF1 inhib: HSF1 inhibition. hit rate 0.77% among 300,000. AID 2098. activity change, negative = inhibition, % at 7.5 µM (by protocol). NIH3T3-HGL HSE-luciferase, MG132-induced, luminescence 8 h; stronger effect = lower value;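 active means more than half of replicate wells show activity change below -50%, luminescence cut by over half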;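 further: luciferase reports HSF-1 transcriptional activity via heat shock element; 0% = median of DMSO wells and -100% = zero luminescence signal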
HSF1 activator: increases HSF-1 driven luciferase reporter signal. NIH3T3-HGL HSF-1 luciferase reporter, MG132, 8 h; 100% = twice DMSO control signal. activation, % at 9 µM. hit rate 1.7% among 300,000;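 active means mean replicate activation of at least 50% with a set share of replicates each reaching 50%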;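 further: 0% = median of the neutral control wells and 100% = twice that signal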
FXN GAA850 act: increases GAA850 frataxin promoter reporter activity; HEK293 lucGAA850 FXN promoter luciferase reporter, 24 h; percent of 10 µM SAHA response; activation, % at 6 µM; hit rate 0.56% among 360,000;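 active means activation above the average of all compounds screened plus 3 SD, cutoff fixed separately per campaign, cut at about 7.5% in these data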;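 further: 0% = DMSO wells and 100% = 10 µM SAHA wells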
AHR activator: human AHR activation | P35869 | hit rate 2.5% among 320,000 | AHR-responsive luciferase reporter cells, luminescence | activation, % at 5 µM | AID 2796; in the data active means activation above about 47%;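 further: 0% = vehicle wells and 100% = reference agonist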
Target sequence (P35869 whole entry, looked up): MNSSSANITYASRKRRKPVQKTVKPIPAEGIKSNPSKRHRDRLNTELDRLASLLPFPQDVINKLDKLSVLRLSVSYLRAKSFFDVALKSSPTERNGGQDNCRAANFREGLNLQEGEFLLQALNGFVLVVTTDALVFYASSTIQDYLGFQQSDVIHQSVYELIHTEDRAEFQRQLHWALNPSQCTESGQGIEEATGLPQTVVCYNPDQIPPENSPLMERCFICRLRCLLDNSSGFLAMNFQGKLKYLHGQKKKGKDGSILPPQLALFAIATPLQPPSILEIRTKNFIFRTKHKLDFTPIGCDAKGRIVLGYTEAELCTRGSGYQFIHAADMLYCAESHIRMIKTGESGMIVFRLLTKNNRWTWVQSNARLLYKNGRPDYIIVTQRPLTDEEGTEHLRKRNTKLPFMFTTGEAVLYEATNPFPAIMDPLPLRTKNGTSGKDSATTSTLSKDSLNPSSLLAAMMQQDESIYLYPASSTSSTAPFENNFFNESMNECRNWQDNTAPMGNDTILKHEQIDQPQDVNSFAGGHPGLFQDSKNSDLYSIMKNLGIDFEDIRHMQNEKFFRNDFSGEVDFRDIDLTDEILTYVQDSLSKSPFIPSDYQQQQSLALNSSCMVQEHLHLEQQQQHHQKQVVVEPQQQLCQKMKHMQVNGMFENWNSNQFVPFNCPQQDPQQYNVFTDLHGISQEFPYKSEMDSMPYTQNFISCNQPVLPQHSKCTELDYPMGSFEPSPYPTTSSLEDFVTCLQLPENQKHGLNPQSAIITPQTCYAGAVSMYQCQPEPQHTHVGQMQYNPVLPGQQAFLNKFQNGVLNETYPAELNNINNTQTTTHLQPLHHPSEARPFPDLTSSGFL
Starred values were filed as active, the others as inactive. Compounds with a hit are over-represented: about 4.6% of the library has one in this group of screens.

Screening CCOC(=O)c1c(C)n(C)c2ccc(O)c(CN3CCN(C)CC3)c12 returned HSF1 inhib 29, HSF1 activator 56*, FXN GAA850 act -1 and AHR activator 5.
Screening COC(=O)C(C(=O)OC)C(CC(=O)c1ccc(Br)cc1)c1ccccc1 (centres undefined) returned FXN GAA850 act -1.
`CS(=O)(=O)N1CCN(c2ccccc2NC(=O)c2ccc(Cl)cc2)CC1` gave HSF1 inhib 8, HSF1 activator 22, FXN GAA850 act -1 and AHR activator 79*.
For COc1cc(C(=O)Nc2ccc(S(=O)(=O)N(C)c3ccccc3)cc2)cc(OC)c1OC the results were HSF1 inhib 49, HSF1 activator 102*, FXN GAA850 act -1 and AHR activator 18.
For COc1cccc(OC)c1C(=O)N1CCN=C1SCc1cccnc1 the results were HSF1 inhib -6, HSF1 activator -24, FXN GAA850 act -1 and AHR activator 1.
Screening CSc1nc2sc3c(c2c(=O)n1C)CCC3 returned HSF1 inhib -7, HSF1 activator 4, FXN GAA850 act 3 and AHR activator 0.
For Cc1ccc(-c2nc(N/N=C/c3ccncc3)c3ccccc3n2)cc1 the results were HSF1 inhib 32, HSF1 activator 35, FXN GAA850 act 1 and AHR activator 64*.
Screening CCn1c(CSc2nc3ccccc3s2)nc2ccccc21 returned HSF1 inhib 58, HSF1 activator 76*, FXN GAA850 act 5 and AHR activator -3.
COc1ccccc1-c1nc2ccccc2c(=O)n1NC(=O)c1cccs1 was read as HSF1 inhib 2, HSF1 activator 3, FXN GAA850 act 2 and AHR activator 3.
`CCc1cccc(NC(=O)COC(=O)/C=C/c2cccs2)c1` gave HSF1 inhib -52*, HSF1 activator -62, FXN GAA850 act -1 and AHR activator 1.
COc1ccc2[nH]c3c(NCCCN4CCCC4=O)ncnc3c2c1 was read as HSF1 inhib -1, HSF1 activator 13, FXN GAA850 act -3 and AHR activator 29.
`N#CC1=C(SCC(=O)Nc2ccc(C(=O)O)cc2)NC(=O)CC1c1ccco1` (centres undefined) gave HSF1 inhib -2, HSF1 activator -4, FXN GAA850 act 0 and AHR activator 1.
COc1cc(OC)cc(C(=O)Nc2ccc(N3CCOCC3)cc2N2CCOCC2)c1 was read as FXN GAA850 act 0 and AHR activator -1.
For COc1ccc(/C=N/Nc2nc(-c3cccnc3)nc3ccccc23)cc1OC the results were HSF1 inhib -1, HSF1 activator -21, FXN GAA850 act -3 and AHR activator 68*.
Screening NS(=O)(=O)c1ccc(NNC(=O)c2ccccc2C(=O)O)cc1 returned HSF1 inhib -3, HSF1 activator -6, FXN GAA850 act 2 and AHR activator 48*.
For CC(NC(=O)COC(=O)c1c[nH]c2ccccc12)c1ccccc1 (centres undefined) the results were FXN GAA850 act -3 and AHR activator 56*.
`COc1ccc(CCNC(=O)CCSCc2ccccc2F)cc1OC` gave HSF1 inhib -11, HSF1 activator -6, FXN GAA850 act 0 and AHR activator 1.
For O=C(OCn1ncc(Cl)c(Cl)c1=O)c1cccc(C(F)(F)F)c1 the results were HSF1 inhib 21, HSF1 activator 31, FXN GAA850 act -15 and AHR activator 5.
CC(Cc1ccco1)NC(=O)c1ccc(C(F)(F)F)cc1 (centres undefined) was read as HSF1 inhib 33, HSF1 activator 66*, FXN GAA850 act 5 and AHR activator 1.
For C=CCNC(=S)Nc1c(C(=O)OC)[nH]c2cc(OC)ccc12 the results were HSF1 inhib 10, HSF1 activator 30, FXN GAA850 act 1 and AHR activator 77*.
`CCc1ccc(-c2cc(C(=O)Nc3c(C)n(C)n(-c4ccccc4)c3=O)c3ccccc3n2)s1` gave HSF1 inhib 7, HSF1 activator 35, FXN GAA850 act -4 and AHR activator 8.
Screening CCc1cccc(CC)c1NC(=S)NCC(c1cccnc1)N1CCOCC1 (centres undefined) returned HSF1 inhib 5, HSF1 activator 0, FXN GAA850 act 2 and AHR activator 1.
`CC1(C)CC2CC(C)(CN2C(=O)c2cc(-c3ccc(F)cc3)on2)C1` (centres undefined) gave HSF1 inhib 7, HSF1 activator 15, FXN GAA850 act 0 and AHR activator -2.
For COc1ccc(-c2nsc3c(N4CCCC4)ncnc23)cc1 the results were HSF1 inhib -55*, HSF1 activator -51, FXN GAA850 act 0 and AHR activator -1.
Screening S=C(NCc1ccco1)Nc1cc(-c2ccccc2)[nH]n1 returned HSF1 inhib 26, HSF1 activator 28, FXN GAA850 act 2 and AHR activator 74*.
Screening CCCCN(C(=O)/C=C/c1ccco1)c1c(N)n(CCC)c(=O)[nH]c1=O returned HSF1 inhib 30, HSF1 activator 76*, FXN GAA850 act 1 and AHR activator 3.
Screening O=C1CC(c2ccco2)CC(O)=C1C=Nc1cc(Cl)ccc1O (centres undefined) returned HSF1 inhib 45, HSF1 activator 69*, FXN GAA850 act -2 and AHR activator 10.
Screening CSc1cccc(NC(=O)Nc2nc3c(C)cccc3s2)c1 returned HSF1 inhib 14, HSF1 activator 36, FXN GAA850 act 1 and AHR activator 119*.
COc1ccccc1CCC(=O)OC(C)C(=O)Nc1c(C)n(C)n(-c2ccccc2)c1=O (centres undefined) was read as HSF1 inhib 2, HSF1 activator 14, FXN GAA850 act 0 and AHR activator 0.
COc1ccc(Br)cc1C(=O)Nc1cccc(C)c1 was read as HSF1 inhib 3, HSF1 activator 4, FXN GAA850 act 0 and AHR activator 50*.
`CCN(CC)P(=O)(Nc1ccc(C)cc1Br)c1ccc(N(C)C)cc1NC(=O)c1ccco1` (centres undefined) gave HSF1 inhib 0, HSF1 activator 28, FXN GAA850 act -2 and AHR activator 49*.
O=C1CC(N(Cc2ccc3c(c2)OCO3)C(=O)Nc2ccc(F)cc2)C(=O)N1c1ccccc1 (centres undefined) was read as HSF1 inhib 10, HSF1 activator 57*, FXN GAA850 act -3 and AHR activator 0.
Screening O=C1N/C(=N/O)S/C1=C/c1cccc([N+](=O)[O-])c1 returned FXN GAA850 act 1 and AHR activator 3.
Screening COc1ccc(CCNC(=O)Cc2cccs2)cc1 returned HSF1 inhib -55*, HSF1 activator -67, FXN GAA850 act 2 and AHR activator 12.
For COc1ccc(-c2cc(C(=O)NCc3ccco3)c3ccccc3n2)cc1 the results were HSF1 inhib 51, HSF1 activator 86*, FXN GAA850 act 2 and AHR activator 24.
Screening CCN(CC)S(=O)(=O)c1cc(NC(=O)CSc2nnc(-c3cccs3)o2)ccc1C returned HSF1 inhib -1, HSF1 activator 34, FXN GAA850 act 3 and AHR activator 20.
Cc1cnn(-c2cc(N/N=C/c3ccccc3)ncn2)c1 was read as HSF1 inhib 12, HSF1 activator 5, FXN GAA850 act 2 and AHR activator 20.
